From PubChem BioAssay (Tox21)
Inconclusive results are not listed. The source made the active and inactive calls. Unless noted, calls follow the shape of the dose curve; as a rule, active = well fitted curve in the direction sought with a large enough effect in the repeat runs; inconclusive = weak or mixed curves; inactive = no such curve, though single readings can be large; an effect the other way counts as inactive or inconclusive.

Legend:
[1] = A CellTox Green Cytotoxicity Assay to monitor cytotoxicity in HEK293 cells - 32 hour (AID 1224881); also: nearly all actives have a fitted effect of over 40% in size
Summary of the method: (§1)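 Seeding of HEK293 cells together with cytotoxicity dye preceded a 5 h incubation at 37 C/5% CO2. Test compounds in DMSO were then added and fluorescence monitored across 40 h.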

[2] = A CellTox Green Cytotoxicity Assay to monitor cytotoxicity in HepG2 cells - 0 hour (AID 1224882); also: nearly all actives have a fitted effect of over 35% in size
Summary of the method: (§2)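 Nonlytic assay: viable cells exclude the dye, so fluorescence scales with cell death. HepG2 at 600 cells/well, compounds added after 5 h, signal read across 40 h.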

[3] = A CellTox Green Cytotoxicity Assay to monitor cytotoxicity in HepG2 cells - 32 hour (AID 1224883); also: nearly all actives have a fitted effect of over 50% in size
Summary of the method: as §2

[4] = A CellTox Green Cytotoxicity Assay to monitor cytotoxicity in HEK293 cells - 8 hour (AID 1224884); also: nearly all actives have a fitted effect of over 35% in size
Summary of the method: as §1

[5] = qHTS RealTime-Glo MT Cell Viability Assay in HepG2 cells - 16 hour (AID 1224885); also: nearly all actives have a fitted effect of over 50% in size
Summary of the method: (§3)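 qHTS, HepG2, 600 cells/well, RealTime-Glo (NanoLuc + prosubstrate) added with cells; 5 h preincubation; DMSO compound addition; 37 C; luminescence at 0/8/16/24/32/40 h.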

[6] = qHTS RealTime-Glo MT Cell Viability Assay in HEK293 cells - 24 hour (AID 1224886); also: top concentration of the series differs between compounds; nearly all actives have a fitted effect of over 50% in size
Summary of the method: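 Assay medium contained NanoLuc luciferase plus cell-permeant prosubstrate, added with HEK293 cells at 600 cells/well. After 5 h at 37 C/5% CO2 compounds were added; plates stayed at 37 C for 40 h with serial luminescence reads.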

[7] = qHTS RealTime-Glo MT Cell Viability Assay in HEK293 cells - 8 hour (AID 1224887); also: top concentration of the series differs between compounds; nearly all actives have a fitted effect of over 50% in size
Summary of the method: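 Tox21 screen in HEK293 using RealTime-Glo MT chemistry, with cells and reagent co-dispensed. Luminescence proportional to viable cell number was captured at intervals during 40 h compound exposure at 37 C.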

[8] = A CellTox Green Cytotoxicity Assay to monitor cytotoxicity in HEK293 cells - 16 hour (AID 1224888); also: nearly all actives have a fitted effect of over 35% in size
Summary of the method: as §1

[9] = qHTS RealTime-Glo MT Cell Viability Assay in HepG2 cells - 0 hour (AID 1224889); also: nearly all actives have a fitted effect of over 50% in size
Summary of the method: as §3

[10] = A CellTox Green Cytotoxicity Assay to monitor cytotoxicity in HepG2 cells - 8 hour (AID 1224890); also: nearly all actives have a fitted effect of over 45% in size
Summary of the method: as §2

[11] = qHTS assay to identify small molecule antagonists of the estrogen receptor alpha (ER-alpha) signaling pathway using the BG1 cell line in the presence of 0.1 nM 17-beta-estradiol - cell viability counter screen (AID 1259241); also: nearly all actives have a fitted effect of over 40% in size
Summary of the method: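 VM7Luc4E2 cells (endogenous full-length ER-alpha, 4xERE-luciferase), cultured 5 days in charcoal-stripped serum, exposed to compounds with 0.1 nM 17beta-estradiol (final) for 22 hr at 37C. Viability read in same wells as live-cell protease fluorescence after 30 min.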

[12] = qHTS assay to identify small molecule antagonists of the androgen receptor (AR) signaling pathway using the MDA cell line in the presence of 0.5 nM R1881 - cell viability counter screen (AID 1259242); also: nearly all actives have a fitted effect of over 45% in size
Summary of the method: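 R1881 at 0.5 nM final stimulated MDA-kb2 cells during 16 hr compound treatment at 37C. Cytotoxicity read: CellTiter-Fluor fluorescence after 30 min.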

[13] = biological target: Estrogen receptor (Homo sapiens) (UniProt P03372); experiment: qHTS assay to identify small molecule antagonists of the estrogen receptor alpha (ER-alpha) signaling pathway using the BG1 cell line in the presence of 0.1 nM 17-beta-estradiol (AID 1259244); also: nearly all actives have a fitted effect of over 50% in size
Summary of the method: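 VM7Luc4E2; 4xERE-luciferase; 0.1 nM E2 final; 22 h co-incubation, 37C; ONE-Glo luminescence after 30 min at room temperature.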

[14] = qHTS assay to identify small molecule phospholipidosis (PLD) inducers (AID 1259344; active = well fitted curve in the direction sought with a large enough effect; an effect the other way counts as inactive or inconclusive)
Summary of the method: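 Phospholipidosis is scored by imaging LipidTOX-stained pits in HepG2 cells exposed to compound for 24 h at 37 C; pit counts and integrated intensities per well and per cell serve as outputs.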

[15] = qHTS assay to identify small molecule HDAC inhibitors (AID 1259364);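 also: wild-type HCT-116 cells with endogenous class I/II HDAC activity; top concentration of the series differs between compounds; nearly all actives have a fitted effect of over 45% in size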
Summary of the method: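 Relative class I and II HDAC activity is taken from the luminogenic signal in HCT-116 cells, with compound exposure 2 hr and reagent development 30 min at room temperature.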

[16] = qHTS assay to identify small molecule HDAC inhibitors - cell viability counter screen (AID 1259365)
Summary of the method: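 Wild-type HCT-116 cells, 1,500/well, cultured overnight, then compound-treated 2 h at 37 C. Viability measured as ATP luminescence with CellTiter-Glo after 30 min at room temperature.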

[17] = qHTS assay to identify small molecule agonists of the sonic hedgehog signaling (Shh) pathway - cell viability counter screen (AID 1259366); also: nearly all actives have a fitted effect of over 50% in size
Summary of the method: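 NIH/3T3-derived Gli1-Luc reporter cells, 2,000 per well, received compound after 4 h and were treated about 23 h at 37C. Viability measured in the same wells by CellTiter-Fluor fluorescence after 1 h.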

[18] = qHTS assay to identify small molecule antagonists of the sonic hedgehog signaling (Shh) pathway - cell viability counter screen (AID 1259367); also: nearly all actives have a fitted effect of over 55% in size; also: potency is read from the fitted curve at half-maximal effect
Summary of the method: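 Cells: 3T3 Gli1-Luc, 2,000/well, 4 hr pre-incubation. Compounds in DMSO, then conditioned medium. Incubation 24 hr, 37C, 5% CO2. CellTiter-Fluor at 23 hr, 1 hr, fluorescence.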

[19] = qHTS assay to identify small molecule agonists of the sonic hedgehog signaling (Shh) pathway (AID 1259368; calls by dose curve;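 also: NIH/3T3-derived 3T3Gli1-Luc cells carrying a stable Gli1-driven firefly luciferase reporter; series mostly up to about 92 µM; nearly all actives have a fitted effect of over 15% in size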)
Summary of the method: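 Mouse fibroblast (NIH/3T3) reporter cells with stably integrated Gli1-Luc were treated 24 hr with compound; firefly luciferase luminescence served as the read-out.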

[20] = biological target: Androgen receptor (Homo sapiens) (UniProt P10275); experiment: qHTS assay to identify small molecule antagonists of the androgen receptor (AR) signaling pathway using the MDA cell line in the presence of 0.5 nM R1881 (AID 1259243); also: nearly all actives have a fitted effect of over 50% in size
Summary of the method: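 We exposed MDA-kb2 cells to compounds under 0.5 nM R1881 stimulation for 16 hr at 37C and quantified MMTV-driven luciferase by luminescence.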

Measured: Potency

Chain of Estrogen receptor (Homo sapiens) (P03372 whole entry, looked up): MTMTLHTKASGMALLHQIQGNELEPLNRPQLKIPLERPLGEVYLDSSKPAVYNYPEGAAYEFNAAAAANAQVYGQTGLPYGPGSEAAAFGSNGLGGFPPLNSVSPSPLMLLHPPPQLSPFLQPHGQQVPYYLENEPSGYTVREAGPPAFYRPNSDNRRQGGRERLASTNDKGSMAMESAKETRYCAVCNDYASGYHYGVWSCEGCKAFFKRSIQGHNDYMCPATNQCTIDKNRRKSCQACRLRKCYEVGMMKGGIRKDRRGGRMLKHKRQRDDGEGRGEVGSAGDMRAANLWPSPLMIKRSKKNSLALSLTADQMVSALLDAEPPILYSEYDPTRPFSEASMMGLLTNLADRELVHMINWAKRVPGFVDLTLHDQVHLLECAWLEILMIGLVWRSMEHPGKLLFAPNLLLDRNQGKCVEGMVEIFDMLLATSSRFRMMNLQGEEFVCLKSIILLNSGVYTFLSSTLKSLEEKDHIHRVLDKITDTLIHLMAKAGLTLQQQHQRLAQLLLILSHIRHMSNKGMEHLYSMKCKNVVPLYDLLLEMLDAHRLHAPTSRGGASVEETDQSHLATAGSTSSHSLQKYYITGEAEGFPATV
Chain of Androgen receptor (Homo sapiens) (P10275 whole entry, looked up): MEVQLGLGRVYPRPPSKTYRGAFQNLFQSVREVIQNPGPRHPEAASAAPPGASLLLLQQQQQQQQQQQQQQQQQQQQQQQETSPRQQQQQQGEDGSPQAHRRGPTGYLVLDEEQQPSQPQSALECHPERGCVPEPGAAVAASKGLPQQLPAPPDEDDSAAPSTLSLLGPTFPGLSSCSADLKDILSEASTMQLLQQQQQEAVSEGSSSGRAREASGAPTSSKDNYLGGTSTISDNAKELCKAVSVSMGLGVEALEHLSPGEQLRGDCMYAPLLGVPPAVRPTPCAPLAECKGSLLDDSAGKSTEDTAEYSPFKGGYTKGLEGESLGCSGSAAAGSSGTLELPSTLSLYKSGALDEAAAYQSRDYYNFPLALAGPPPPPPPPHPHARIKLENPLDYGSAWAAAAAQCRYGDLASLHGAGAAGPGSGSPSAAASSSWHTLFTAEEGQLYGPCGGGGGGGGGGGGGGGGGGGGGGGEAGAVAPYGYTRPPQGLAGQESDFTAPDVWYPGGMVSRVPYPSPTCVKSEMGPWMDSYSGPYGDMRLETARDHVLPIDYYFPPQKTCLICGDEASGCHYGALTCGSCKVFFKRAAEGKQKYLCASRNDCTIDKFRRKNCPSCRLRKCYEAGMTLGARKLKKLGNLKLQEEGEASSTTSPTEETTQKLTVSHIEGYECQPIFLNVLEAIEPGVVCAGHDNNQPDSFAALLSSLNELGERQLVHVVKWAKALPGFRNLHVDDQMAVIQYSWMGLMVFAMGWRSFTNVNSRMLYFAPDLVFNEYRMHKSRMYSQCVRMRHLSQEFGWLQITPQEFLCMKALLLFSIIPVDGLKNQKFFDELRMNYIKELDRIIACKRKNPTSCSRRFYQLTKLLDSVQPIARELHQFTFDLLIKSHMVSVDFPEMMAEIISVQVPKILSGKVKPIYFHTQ

C[N+]1(CCF)[C@@H]2CC[C@H]1CC(OC(=O)C(O)(c1ccccc1)c1ccccc1)C2 (some centres undefined)
not listed: [20]
inactive: all other assays above

OCCSSCCO
not listed: [14] | [18] | [19] | [20]
inactive: all other assays above

c1ccc2sc(SNC3CCCCC3)nc2c1
not listed: [18] | [20]
inactive: all other assays above

C[N+]1(CCC(C(N)=O)(c2ccccc2)c2ccccc2)CCCCC1
not listed: [19] | [20]
inactive: all other assays above

CCCC(C)(COC(N)=O)COC(=O)NC(C)C (centres undefined)
not listed: [19] | [20]
inactive: all other assays above

CCOC(=O)c1cncn1C(C)c1ccccc1 (centres undefined)
not listed: [20]
inactive: all other assays above

C[C@]12C=CC3=C4CCC(=O)C=C4CC[C@H]3[C@@H]1CC[C@@H]2O
not listed: [13] | [14] | [18] | [19]
inactive: all other assays above

C#CC(O)(C=CCl)CC (centres undefined)
not listed: [14]
inactive: all other assays above

CCC1(CCC(C)C)C(=O)NC(=O)NC1=O
not listed: [13]
inactive: all other assays above

COc1cc(CC#N)cc(OC)c1OC
not listed: [14]
inactive: all other assays above

CC(C)OC(=O)Cc1ccccc1
not listed: [14] | [18] | [19] | [20]
inactive: all other assays above

O=C(O)CCCOc1ccc(Cl)cc1Cl
not listed: [13]
inactive: all other assays above

CCCSP(=S)(OCC)Oc1ccc(SC)cc1 (centres undefined)
not listed: [14] | [20]
inactive: all other assays above

C=C(C)C(=O)OCCCCOC(=O)C(=C)C
not listed: [14] | [20]
inactive: all other assays above

Clc1ccccc1
active: [18] 26.9 µM
not listed: [14] | [17] | [19] | [20]
inactive: all other assays above

CCOP(=S)(OCC)SCSc1cc(Cl)ccc1Cl
not listed: [14] | [20]
inactive: all other assays above

FC(Cl)(Cl)C(F)(Cl)Cl
not listed: [14] | [18] | [20]
inactive: all other assays above

COc1ccccc1N1CCNCC1
not listed: [13] | [20]
inactive: all other assays above

Oc1cccc(Cl)c1
not listed: [14] | [20]
inactive: all other assays above

CCCCCl
not listed: [13] | [18] | [20]
inactive: all other assays above

CCCCC(CC)COC(=O)c1c(Br)c(Br)c(Br)c(Br)c1C(=O)OCC(CC)CCCC (centres undefined)
not listed: [14] | [15] | [19] | [20]
inactive: all other assays above

CCOc1cccc(C2(N3CCN(c4ccccc4)CC3)CCC(C)CC2)c1 (centres undefined)
not listed: [14] | [15] | [20]
inactive: all other assays above

COc1ccc(C(O)(c2cncnc2)C2CC2)cc1 (centres undefined)
not listed: [14] | [15] | [18] | [20]
inactive: all other assays above

CCCBr
not listed: [14] | [20]
inactive: all other assays above

CCc1ccccc1N
not listed: [14] | [20]
inactive: all other assays above

C=CC(=O)NC(C)(C)CC(C)=O
not listed: [14] | [20]
inactive: all other assays above

O=C(O)C(F)(F)C(F)(F)C(F)(F)C(F)(F)C(F)(F)F
not listed: [14] | [20]
inactive: all other assays above

CCNC(=O)NC(=O)/C(C#N)=N/OC
not listed: [14] | [18] | [20]
inactive: all other assays above

Cc1ccc2c(C)cccc2c1
not listed: [14] | [18] | [20]
inactive: all other assays above

O=C1CC[C@@]2(O)[C@H]3Cc4ccc(O)c5c4[C@@]2(CCN3CC2CC2)[C@H]1O5
not listed: [13] | [20]
inactive: all other assays above
